Where a structure was tested more than once in an assay, its records may differ in their call. Activity calls are given as the source filed them. Rule for the calls: active = hit-call score of the fitted dose curve at least 0.9, where 1 is the maximum; inactive = score below 0.9.
Assay: CCTE_Mundy_HCI_Cortical_NOG_BPCount: CCTE's Neurite Outgrowth Assay in rat cortical cells for Branch Point Count, Mundy Lab (AID 2284237);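 for AC50: branch points counted about two days after chemical exposure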
Experimental: CCTE_Mundy_HCI_Cortical_NOG is a multiplexed, cell-based-readout assay that uses rat primary cortical cells with measurements taken at 50.33 hours after chemical dosing in a microplate: 96-well plate.CCTE_Mundy_HCI_Cortical_NOG_BPCount is one of four components of the CCTE_Mundy_HCI_Cortical_NOG assay. It measures neurite outgrowth related to the number of branch points using High Content Imaging of fluorescently labelled markers.[…] Using a type of morphology reporter, loss -of-signal activity can be used to understand developmental effects.
Exposure starts 2 hours post-plating by adding 10 ul of the working solution to 90 ul of media in the wells for a 1/10 dilution. Forty-eight hours after chemical treatment cells are fixed by direct addition of 100 ul of warm (37C) Dulbecco's phosphate buffered saline (DPBS) fixative solution containing 8% paraformaldehyde, 8% sucrose, and 0.1% of 3 mg/ml Hoechst 33342 into each well. Primary antibodies are prepared by dilution in Immunocytochemical Staining Buffer (ISB), 10X Dulbecco's PBS, 0.1% Saponin, 5% Bovine Serum Albumin, 0.5% NaN3 (Sodium Azide) and betaIII-tubulin (rabbit anti-betaIII-tubulin, 1:800) followed by Alexa Fluor-488 secondary (1:500) to label neuronal cell bodies and neurites. A Cellomics ArrayScan VTi HCS Reader is used for automated image acquisition and analysis of neurite outgrowth.

Row | SMILES | AC50 | outcome
1 | CC[C@H](C)[C@H]1O[C@]2(C=C[C@@H]1C)C[C@@H]1C[C@@H](C/C=C(\C)[C@@H](O[C@H]3C[C@H](OC)[C@@H](O[C@H]4C[C@H](OC)[C@@H](O)[C@H](C)O4)[C@H](C)O3)[C@@H](C)/C=C/C=C3\CO[C@@H]4[C@H](O)C(C)=C[C@@H](C(=O)O1)[C@]34O)O2 (tested in a mixture with another compound) | 8.26 µM (active) | 
2 | O=S(=O)(O)C(F)(F)C(F)(F)C(F)(F)C(F)(F)C(F)(F)C(F)(F)C(F)(F)C(F)(F)F |  | inactive
3 | O=S1OCC2C(CO1)C1(Cl)C(Cl)=C(Cl)C2(Cl)C1(Cl)Cl (stereo not given) | 21.4 µM (active) | 
4 | CC1(C)C(C=C(Cl)Cl)C1C(=O)OC(C#N)c1ccc(F)c(Oc2ccccc2)c1 (stereo not given) | 63.1 µM (active) | inactive
5 | CC1(c2ccc(Oc3ccccc3)cc2)OC(=O)N(Nc2ccccc2)C1=O (stereo not given) | 50 µM (active) | 
6 | O=C(O)COc1ccc(Cl)cc1Cl |  | inactive
7 | CCC(C)(C)C(=O)OC1=C(c2ccc(Cl)cc2Cl)C(=O)OC12CCCCC2 |  | inactive
8 | CC(C)N(C(=O)COc1nnc(C(F)(F)F)s1)c1ccc(F)cc1 |  | inactive
9 | CNC(=O)CSP(=S)(OC)OC |  | inactive
10 | O=[N+]([O-])/N=C1\NCCN1Cc1ccc(Cl)nc1 |  | inactive
11 | COP(=S)(OC)Oc1ccc([N+](=O)[O-])cc1 | 23.2 µM (active) | 
12 | COP(=O)(OC)OC=C(Cl)Cl | 70 µM (active) | inactive
13 | O=C(O)C(F)(F)C(F)(F)C(F)(F)C(F)(F)C(F)(F)C(F)(F)C(F)(F)F |  | inactive

Source: PubChem BioAssay (EPA / NIEHS)
